Test results from PubChem BioAssay AID720553 (National Center for Advancing Translational Sciences (NCATS), 2013).
Among all 340,000 compounds or so, about 3,300 (0.97%) were called active.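 Rule for the calls: active = maximum activity change below -70%; inconclusive = maximum activity change from -70% to -50%; inactive = maximum activity change above -50%.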 Only a selection was taken, and actives are over-represented in it overall.

What follows are compounds tested on Potassium voltage-gated channel subfamily H member 2, brain isoform KCNH2 3.1 (human) (assay: qHTS for Inhibitors of KCHN2 3.1: Mutant qHTS). Conditions: U2OS KCNH2 3.1, thallium flux FluxOr; hits give low values.
Excerpt: Many antipsychotic drugs that inhibit the neurotransmitter dopamine also bind to hERG1 channel which might help explain their antipsychotic activity but also produces cardiac side effects. The discovery of the novel KCNH2 3.1 isoform offers a potential new target for the development of antipsychotic drugs without cardiac side effects. This proposal will use a high throughput thallium flux assay developed for KCNH2 to screen compounds that modulate the activity of KCNH2 3.1. The wild type KCNH2 channel will also be screened in parallel to help define the selective modulators of this KCNH2 3.1 potassium channel. The resulting compounds will be validated in electrophysiology experiments. The availability of animal models will allow future testing in vivo for effects on memory and other aspects of animal physiology linked with psychosis. NIH Chemical Genomics Center [NCGC] NIH Molecular Libraries Probe Centers Network [MLPCN] MLPCN Grant: MH096539 Assay Submitter (PI): James Barrow, Johns Hopkins University, Lieber Institute for Brain Development
U2OS cells were resuspended in cell media containing 10% fetal calf serum (FCS) at a concentration of 2 million cells / mL. The solution was treated with the mutant (3.1) virus at 1.77 x 10^8 / mL and allowed to incubate at room temperature in the dark. After 4 hours of incubation, DMEM + 10% fetal bovine serum (FBS) was added to the cell solution. Three microliter was then dispensed into a 1536 tissue culture treated black assay plates which were incubated overnight at 37 C. Two microliter of loading buffer (HBSS + HEPES + Red40 dye quencher + FluxOr dye) was added and the assay plates were incubated for 45 min at room temperature in the dark. […] A stimulation buffer was added to the plate and the second kinetic read (2 min) was obtained. The rate constant was calculated from the kinetic reads and normalized to the positive and negative DMSO controls.
% is set by controls: 0 for no effect and ±100 for the full control effect.

| Compound | activity change |
| --- | --- |
| COc1ccc(S(=O)(=O)N2CCN(CC(=O)N3CCNC3=O)CC2)cc1OC | 12.9% (inactive) |
| C[C@H](CO)N1C[C@H](C)[C@H](CN(C)C(=O)Nc2ccc3c(c2)OCO3)Oc2ncc(Br)cc2C1=O | 12.1% (inactive) |
| C#CC(CCN1CCCCC1)(OC)c1ccccc1 (centres undefined) | 58.1% (inactive) |
| CCc1cccc(CC)c1N1C(=O)CC(Sc2ccccc2N)C1=O (centres undefined) | -2.21% (inactive) |
| CCCCN1C(=O)C(CC(=O)NC(c2ccccc2)c2ccccc2)CC(C(=O)N2CCOCC2)=C1C (centres undefined) | -3.63% (inactive) |
| O=C(OCc1cn([C@@H]2C[C@H](c3ccc(Cl)cc3)N(Cc3cccs3)C[C@H]2O)nn1)c1ccccc1 | 6.9% (inactive) |
| O=C(O)C1=C(C(=O)O)C2CCC1C2 | 1.57% (inactive) |
| CSCCC(NC(=O)COc1ccccc1)C(=O)N1CCN(c2cccc(C(F)(F)F)c2)CC1 (centres undefined) | -70% (active) |
| O=C(NCCN1CCOCC1)c1cccc(S(=O)(=O)Nc2ccc(F)cc2)c1 | -9.37% (inactive) |
| COc1ccc(CN2CCC(c3nc4ccc(Cl)cc4[nH]3)CC2)cc1 | -98.1% (active) |
| COc1ccc([C@H]2C[C@@H](n3cc(COC(=O)c4ccccc4)nn3)[C@H](O)CN2C(=O)c2cccs2)cc1 | 5.99% (inactive) |
| Cc1ccc(C(=O)Nc2ccccc2-c2ccccc2)cc1S(=O)(=O)Nc1ccccc1 | -81.2% (active) |
| CCOC(=O)c1cc(-c2sc(NC(=O)c3ccccc3)nc2C)n(Cc2ccccc2)n1 | -4.02% (inactive) |
| O=C(COC(=O)CCc1c[nH]c2ccccc12)Nc1cccc(Cl)c1 | -6.53% (inactive) |
| Cc1ccn(CC(=O)NC2CCCN(Cc3ccccc3F)C2)n1 (centres undefined) | 7.86% (inactive) |
| O=C(CCN1CCN(C/C=C/c2ccccc2)CC1)Nc1ccccc1Cl | -111% (active) |
| CC(=O)Nc1ccc(CN2CCC(Oc3ccc(C(=O)N4CCCC4)cc3)CC2)cc1 | 9.17% (inactive) |
| CCc1nc2c(=O)[nH]cnc2o1 | 2.34% (inactive) |
| CCCN1Cc2cccc(C(=O)Nc3ccc(S(=O)(=O)N4CCCCCC4)cc3)c2C1=O | -4.68% (inactive) |
| O=[N+]([O-])c1ccc(N2CCN(CC(O)COc3ccccc3)CC2)cc1 (centres undefined) | -90.3% (active) |
| CCCCC(=O)Nc1ccc(C(=O)NCCCn2ccnc2)cc1 | 4.23% (inactive) |
| COc1ccc(NC(=O)C2=CC(c3ccc(OC)c(OC)c3)=NS(=O)(=O)N2C)cc1 | -5.31% (inactive) |

| Compound | activity change |
| --- | --- |
| O=C(NCCc1ccccc1)/C(=C\c1ccc([N+](=O)[O-])cc1)NC(=O)c1ccccc1 | -33.9% (inactive) |
| CC1(C)NC(=O)N(CC(=O)Nc2ccc(-c3ccccc3)cc2)C1=O | -11% (inactive) |
| O=C(COc1ccc([N+](=O)[O-])cc1Cl)Nn1cnnc1 | -17.4% (inactive) |
| COc1cc(NC(=O)c2ccccc2NS(=O)(=O)c2ccc(Cl)s2)cc(OC)c1 | -9.39% (inactive) |
| O=S(=O)(c1cccs1)N1CCN(CCOc2ccccc2)CC1 | -99.6% (active) |
| COc1ccccc1NC(=O)C1=C(C)Nc2ncnn2C1c1ccc(C)o1 (centres undefined) | 0.24% (inactive) |
| COc1ccc(CCNC(=O)COC(=O)C2CCCCC2)cc1 | 8.75% (inactive) |
| Cc1ccc(NC(=O)COC(=O)CN2CCSC2=O)cc1F | -8.22% (inactive) |
| CCOc1ccc(NC(=O)CN(C)C(=O)c2cccc(S(=O)(=O)N3CCCC3)c2)cc1OCC | 0.537% (inactive) |
| O=C(Nc1ccccc1-c1ccccc1)c1cccs1 | 3.41% (inactive) |
| O=C(CSc1nnc(-c2cnccn2)n1Cc1ccco1)c1ccc(Cl)c(Cl)c1 | -196% (active) |
| O=C(Nc1ccc(N2CCOCC2)c(Cl)c1)c1ccc(S(=O)(=O)N2CCOCC2)cc1 | -3.05% (inactive) |
| O=C(Nc1ccc(Cl)cn1)c1ccccc1-c1ccccc1 | -14.9% (inactive) |
| Cc1cc(Cl)ccc1C(=O)C1CCCN(C(=O)c2ccc3c(c2)OCO3)C1 (centres undefined) | 1.67% (inactive) |
| CC1(C)Cc2cccc(OCC(=O)N3CCN(c4ccc([N+](=O)[O-])cc4)CC3)c2O1 | -91.8% (active) |
| Cc1ccc(S(=O)(=O)N2[C@@H](c3cccc(Cl)c3)C(C(=O)O)=CC[C@H]2c2ccc(Cl)c(Cl)c2)cc1 | -2.17% (inactive) |
| c1ccc2c(c1)nnn2-c1ccncc1 | 1.83% (inactive) |
| COc1cccc(CNC(=O)CCC2CCCN(C(=O)c3ccoc3C)C2)c1 (centres undefined) | -8.72% (inactive) |
| C#CCOCCOCCOCCNc1nc(N2CCN(C(=O)C(Cc3ccc(O)cc3)n3cc(C(N)CC(C)C)nn3)CC2)nc(N2CCN(C(=O)C(Cc3ccc(O)cc3)n3cc(C(N)C(C)CC)nn3)CC2)n1 (centres undefined) | -9.18% (inactive) |
| C[C@H]1CN([C@@H](C)CO)C(=O)CCCn2nncc2CO[C@@H]1CN(C)S(=O)(=O)c1cccc(C#N)c1 | -3.59% (inactive) |
| CC(C)Oc1ccc(CCc2nnc(SCC(=O)O)n2-c2ccccc2)cc1 | -77.9% (active) |
| CN1OC[C@@H]2CN[C@H](c3ccc(-c4ccccc4)cc3)C[C@@H]21 | -8.66% (inactive) |
